# Assay outcomes from PubChem.
# The list is not random: actives were taken first. Their share in the collection is about 19%.
# DT40 TDP1 no CPT – qHTS for Inhibitors of human tyrosyl-DNA phosphodiesterase 1 (TDP1): qHTS in cells in absence of CPT. DT40 Tdp1-/- hTDP1 cells, no CPT, ATP luminescence, 48 h. Potency, µM (titrated, usually from 46.2 µM), without a hit: at the top dose activity change, negative = growth inhibition, usual class: inhibitors. actives 15% (n = 420,000). AID 686978, 2013; also: potency is read from the fitted curve at half-maximal effect; nearly all actives have a fitted effect of over 55% in size
#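 Camptothecin absent (DMSO only). Human TDP1-complemented DT40 knockout cells, 400 cells/well, 37 °C for minimum 48 hr; ATP measured via CellTiter-Glo, 30 min dark incubation, luminescence.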
# ELG1 DNA repair – ELG1-dependent DNA repair inhibition. HEK293T ELG1-luciferase reporter, luminescence, 16 h; DNA damage induced by 5-fluorouridine. Potency, µM (titrated, usually from 46.1 µM), inactives show at the highest dose activity change, negative = inhibition, hits mostly inhibitors. actives 2.3% (n = 330,000); also: potency is read from the fitted curve at half-maximal effect; nearly all actives have a fitted effect of over 55% in size
#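 Quantitative HTS, concentration-response format. 2,000 cells/well co-treated with 5-fluorouridine and compound, 16 hr in 5% CO2 at 37 °C; ONE-Glo luminescence read after 30 min.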
# Giardia killer – kills Giardia lamblia; Giardia lamblia trophozoite viability; activity change, % at 7.66 µM, hits read low; actives 0.15% (n = 340,000); AID 540267; in the data active = activity change below about -80%; inconclusive = between about -30% and that limit;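 also: parasites exposed to compound for two days anaerobically before the ATP read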
#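 Killing of trophozoites was scored by loss of ATP luminescence after a 48 hrs anaerobic exposure to compounds at 37 deg C, using 100 cells per well.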
# TDP1 cell CPT – growth inhibition of DT40 Tdp1-/-;hTDP1 cells with camptothecin (screen for TDP1 inhibitors). chicken DT40 Tdp1-/-;hTDP1 cells + 20 nM CPT, ATP luminescence, 48 h. Potency, µM (series often up to 46.2 µM), for inactives: top-dose activity change, negative = growth inhibition, most hits filed as inhibitors. actives 12% (n = 420,000); also: potency is read from the fitted curve at half-maximal effect; nearly all actives have a fitted effect of over 55% in size
#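 Cell growth measured by CellTiter-Glo luminescence after a minimum 48 h, 37 C compound exposure with 20 nM CPT in Tdp1-knockout DT40 cells stably expressing hTDP1, seeded 400/well; qHTS titration format.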
# IL-1B inflam inh – inhibitors of inflammasome signaling (IL-1 beta secretion); THP-1 LPS/ATP IL-1B secretion, AlphaLISA, 16 h; hits give low values; activity change, % at 57.5 µM; actives 4.7% (n = 360,000); in the data active = activity change below about -50%; inconclusive = mostly about -30% to -49%
#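 THP-1 cells pretreated 1 hr with compounds (up to 57.5 uM final), then stimulated with LPS (250 ng/mL final) plus ATP (1.25 mM final); secreted IL-1B measured by AlphaLISA after 16 hr, decreased signal indicating inhibition.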
# TDP1 inh – inhibitors of human tyrosyl-DNA phosphodiesterase TDP1; Q9NUW8; recombinant TDP1, AlphaScreen DNA substrate cleavage; Potency, µM (titrated, usually from 130 µM), without a hit: top-dose activity change, negative = inhibition, hits mostly inhibitors; actives 0.28% (n = 350,000); also: potency is read from the fitted curve at half-maximal effect; nearly all actives have a fitted effect of over 40% in size
# Target sequence (Q9NUW8 whole entry, looked up): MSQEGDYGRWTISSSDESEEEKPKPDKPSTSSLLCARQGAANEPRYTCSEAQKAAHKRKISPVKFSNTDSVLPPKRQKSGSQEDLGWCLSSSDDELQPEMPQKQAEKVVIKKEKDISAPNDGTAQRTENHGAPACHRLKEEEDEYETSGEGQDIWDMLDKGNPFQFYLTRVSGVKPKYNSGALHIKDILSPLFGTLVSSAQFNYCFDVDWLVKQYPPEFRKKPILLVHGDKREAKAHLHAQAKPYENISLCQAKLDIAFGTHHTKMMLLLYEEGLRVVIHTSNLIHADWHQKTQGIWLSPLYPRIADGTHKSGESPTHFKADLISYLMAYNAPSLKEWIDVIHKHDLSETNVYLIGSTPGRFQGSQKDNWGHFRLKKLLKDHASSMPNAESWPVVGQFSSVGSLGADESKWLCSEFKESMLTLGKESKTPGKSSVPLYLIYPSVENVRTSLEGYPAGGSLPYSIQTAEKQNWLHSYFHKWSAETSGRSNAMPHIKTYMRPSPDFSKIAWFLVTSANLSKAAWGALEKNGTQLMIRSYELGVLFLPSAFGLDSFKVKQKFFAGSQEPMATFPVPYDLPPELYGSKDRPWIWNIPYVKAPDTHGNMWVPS
#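 Steps: enzyme plus compound, 15 min RT; add biotin/phosphotyrosine-FITC oligonucleotide (15 nM final), react 5 min; add donor/acceptor beads (10 ug/ml final), 10 min; read AlphaScreen. Tdp1 at 1 nM final.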
# Active calls of the source: *; ? = inconclusive; . = no result given; [ ] = dose if it differs, or a comment. Unless noted, calls follow the shape of the dose curve; as a rule, active = well fitted curve in the direction sought with a large enough effect; inconclusive = small, poorly fitted or top-dose-only effect, or another doubt; inactive = no such curve, though single readings can be large; an effect the other way counts as inactive or inconclusive. % is scaled to controls: 0 for no effect and ±100 for the full control effect.
SMILES,DT40 TDP1 no CPT,ELG1 DNA repair,Giardia killer,TDP1 cell CPT,IL-1B inflam inh,TDP1 inh
Clc1ccc2nc(C3CCCCC3)c(CC3CCCCC3)n2c1,?,.,.,-23%,42,.
O=[N+]([O-])c1nn(-c2ccc3c(c2)OCCO3)n(O)c1=NCc1ccccc1Cl,?,?,?,-28%,-20,2%
COc1ccc(C2=Nn3c(nnc3-c3ccco3)SC2)cc1OC,23µM*,?,0,?,-16,-10%
CCOC(=O)C(=O)Nc1ncc(Cl)s1,-1%,0%,1,?,30,.
Cc1nc(-c2ccccc2)sc1C(=O)/C=C/c1ccc(Cl)cc1,23µM*,14%,-17,15µM*,-86*,4%
O=C(NCCc1ccc2c(c1)OCCO2)c1cc(S(=O)(=O)N2CCCC2)ccc1Cl,?,-29%,-27,18µM*,11,4%
CCc1cc(-c2n[nH]c(CCC(=O)O)c2-c2nc3ccccc3n2C)c(O)cc1O,6%,4%,5,-25%,10,0%
O=C(NNC(=O)c1ccc(Br)s1)c1cccc(Cl)c1,?,?,2,-8%,-16,1%
CCCn1c(C(CO)Nc2nc(-c3cccc(Br)c3)cs2)nc2ccccc21 (centres undefined),?,11%,-3,?,-57*,.
O=[N+]([O-])c1cccc(COc2ccccc2CN2CCCCC2)c1,?,.,?,?,-20,.
COc1ccc(Cl)cc1NC(=O)C1CCN(S(=O)(=O)c2ccc3c(c2)CC(C)N3C(C)=O)CC1 (centres undefined),21µM*,.,.,16µM*,.,6%
O=C(c1ccccc1)c1ccc(-c2ccc(O)cc2)cc1,-27%,?,4,-1%,-81*,3%
COc1ccc(C(=O)O/N=C(\N)Cc2ccc(Cl)cc2)cc1OC,21µM*,?,-1,16µM*,-54*,2%
O=S(=O)(NCc1ccccc1)c1ccc(S(=O)(=O)N(Cc2ccccn2)C2CCCC2)cc1,18µM*,21µM*,3,?,?,2%
Clc1ccccc1C1Nc2cccc3cccc(c23)N1,?,-9%,2,?,2,.
CCOc1cccc(CNCCO)c1OCc1ccc(Cl)cc1Cl,16µM*,-14%,4,16µM*,0,2%
O=C(O)CSc1cc(C(=O)c2ccccc2O)cn2c(=O)c3c4c(sc3nc12)CCCC4,-1%,-7%,27,3%,10,.
CCC(C)(C)C1CCc2c(sc(N)c2C(N)=O)C1 (centres undefined),21µM*,-20%,-17,21µM*,-15,7%
Cc1cccc(Cn2c(SCc3ccc(C(=O)NCCc4ccccc4)cc3)nc3ccncc32)c1,13µM*,.,.,?,.,10%
O=C(COC(=O)C1CC(=O)N(CCc2ccccc2)C1)c1ccc[nH]1 (centres undefined),-2%,13%,-15,11%,0,0%[56.1 µM]
CCN1C(=O)c2ccccc2S(=O)c2ccc(C(=O)N3CCN(c4cc(Cl)ccc4C)CC3)cc21 (centres undefined),23µM*,.,.,?,.,7%
Cc1ccc(S(=O)(=O)N2CCOC2CNC(=O)C(=O)NCc2ccc(Cl)cc2)cc1 (centres undefined),21µM*,23µM*,-11,?,0,2%
CCc1ccc(-c2cc(C)no2)cc1S(=O)(=O)NCc1ccc(OC)cc1,1µM*,.,.,0.92µM*,.,-3%
O=C(Cn1c(SCc2ccccc2F)nc2ccncc21)Nc1ccccc1C(F)(F)F,-19%,.,.,?,.,3%
Cc1cc(NC(=O)COc2ccccc2)ccc1Cl,-14%,?,15,-8%,-13,-6%
SMILES,DT40 TDP1 no CPT,ELG1 DNA repair,Giardia killer,TDP1 cell CPT,IL-1B inflam inh,TDP1 inh
CCCC12CN3CC(CCC)(CN(C1)C3c1ccccc1)C2=O (centres undefined),?,.,.,4.1µM*,.,5%
O=C(Nc1cccc2ncccc12)c1ccc(-c2ccc(Br)cc2)o1,23µM*,?,-10,18µM*,59,0%
Cc1nc2c(c(=O)n1CCC1=CCCCC1)c1nc3ccccc3nc1n2/N=C/c1ccccc1,?,?,12,?,-21,-3%
Cc1ccc(Cc2c(-c3ccc(F)cc3)nc3c(C)cc(Br)cn23)cc1,16µM*,.,.,21µM*,55,.
CC(C)(C)OC(=O)N[C@@H](Cc1c[nH]c2ccccc12)C(=O)O,.,.,.,.,.,11%
Cc1ccc(C)c(CC(=O)N2CCCCC2c2cc(C(=O)Nc3ccc(F)c(Cl)c3)no2)c1 (centres undefined),23µM*,.,.,21µM*,-16,.
CCC(C(=O)Nc1c(C)cccc1C)n1c(-c2ccc(-c3ccccc3)cc2)nc2ccccc21 (centres undefined),15µM*,.,.,15µM*,-12,.
COc1cc(/C=N/NC(=O)c2nnn(-c3nonc3N)c2C(C)C)ccc1OCc1ccc(F)cc1,21µM*,?,-15,?,?,3%
Cc1cc(C)c(NC(=O)Cn2c(=O)n(-c3ccc(F)cc3)c(=O)c3c(C)c(C(=O)N(C)C)sc32)c(C)c1,2%,.,.,-23%,.,-1%
[O-]/[N+](=C\c1ccncc1)c1ccc(Br)cc1,?,?,-18,8.2µM*,-26,5%
O=C(NC1CCCCC1)c1cnn2c(C(F)(F)F)cc(-c3ccco3)nc12,?,?,-4,23µM*,-9,-5%
Cc1ccc(-c2cc3ncc(C(=O)c4cc(Cl)c(C)cc4O)cn3n2)cc1,-24%,.,.,-11%,.,6%
Cc1cccc(N2CCN(C(=O)CSCc3ccc(F)cc3)CC2)c1C,?,.,.,?,.,5%
CNC(=S)N/N=C/c1ccc(-c2ccc(Cl)c([N+](=O)[O-])c2)o1,9.2µM*,?,0,8.2µM*,-54*,?
NS(=O)(=O)c1ccc(-c2ccc(/C=N/NC(=O)c3ccc([N+](=O)[O-])cc3)o2)cc1,8%,-9%,-10,-14%,-4,-3%
CCC(C)C(NC(=O)c1ccccc1NC(=O)c1ccc(OC)cc1)C(=O)NCc1ccco1 (centres undefined),-52%,7%,-11,-20%,0,0%
Cc1cccc(NC(=O)CSc2nnc(CNC(=O)c3ccc(S(=O)(=O)N(C)C)cc3)n2-c2ccccc2)c1,?,-12%,-21,-27%,7,0%
